# Gli-Sufu antag – Gli-Sufu pathway antagonists, primary screen, luciferase luminescence, Sufu-KO-LIGHT cells, uHTS | inhibition, % at 5 µM | actives 0.74% (n = 340,000) | Sufu-KO-LIGHT fibroblasts, Gli luciferase reporter luminescence | AID 588413, 2011;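 active = inhibition above about 55%, limit read from the data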
# GAA850 FXN act – FXN promoter activators, primary screen, cell-based, luciferase luminescence, HEK293 lucGAA850; HEK293 lucGAA850 FXN promoter luciferase reporter, 24 h; percent of 10 µM SAHA response; activation, % at 6 µM; actives 0.56% (n = 360,000); AID 540364, 2011;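 active = activation above the average of all compounds screened plus 3 SD, cutoff fixed separately per campaign, cut at about 7.5% in these data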
# SMARCA2 activ – SMARCA2 (BRM) function activators, primary screen, cell-based, luminescence, high throughput. MG213 cells, MMTV-luciferase reporter, dexamethasone, overnight. activation, % at 9.1 µM. actives 1% (n = 370,000). AID 652017, 2013; in the data active = activation above about 7.8%
# NR2F2 inh – NR2F2 transcriptional activity inhibitors, primary screen, cell-based, luciferase reporter, HEK293T, luminescence | COUP transcription factor 2 (Homo sapiens), P24468 | HEK293T NGFI-A luciferase reporter | inhibition, % at 8.6 µM | actives 0.7% (n = 370,000);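 active = inhibition above a per-plate cutoff, mean inhibition of test wells between control levels plus 3 SD, cut at about 38% in these data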;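 note: cells cotransfected with COUP-TFII expression vector driving the NGFI-A reporter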
# GalR3 antag – GalR3 antagonists in HEK293 cells, primary screen, cell-based, fluorescence readout; Galanin receptor type 3 (Homo sapiens), O60755; HEK293 GalR3-CNG cAMP membrane potential fluorescence; galR3 body fused to GalR1 C-terminus; inhibition, % at 3 µM; actives 0.44% (n = 360,000);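 active = inhibition above the screen-wide average plus 3 SD, cut at about 13% in these data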;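 note: forskolin and galanin both at EC90 stimulate the cells; cAMP rise reported by CNG channel membrane potential dye signal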
# Target sequence (O60755 1-299 limits assumed): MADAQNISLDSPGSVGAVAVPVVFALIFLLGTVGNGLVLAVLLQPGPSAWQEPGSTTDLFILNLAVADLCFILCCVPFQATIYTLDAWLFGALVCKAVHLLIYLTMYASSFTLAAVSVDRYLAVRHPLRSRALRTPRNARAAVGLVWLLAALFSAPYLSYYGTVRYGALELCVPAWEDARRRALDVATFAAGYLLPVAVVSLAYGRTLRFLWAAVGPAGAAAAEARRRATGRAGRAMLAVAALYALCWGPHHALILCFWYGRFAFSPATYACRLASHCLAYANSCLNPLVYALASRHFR
# Cardio protect – cardioprotection against H2O2-induced cell death, primary screen, uHTS, H9c2 cells, ATPLite luminescence. H9c2 cardiomyocytes, H2O2 injury protection, 2 h. protection from H2O2 cell death, % at 20 µM. actives 0.63% (n = 360,000);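 active = compounds giving at least 50% protection of heart cells from peroxide-induced death in the single-dose screen, raw or plate-pattern-corrected value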
# GAA30 FXN cntr – GAA30 FXN promoter activators, confirmation, counter-screen for GAA850 frataxin promoter activator project, cell-based, luminescence, HEK293, lucGAA30, triplicate; HEK293 lucGAA30 FXN promoter luciferase, 24 h; DMSO = 0%, 5 µM ipriflavone = 100%; shares compounds with GAA850 FXN act; actives 66% (n = 1,900); AID 588350, 2011; activation, % at 6 µM;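 active = mean activation above the mean of solvent-only control wells plus 3 SD, cut at about 22% in these data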;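 note: counterscreen of GAA850 promoter hits where activity marks nonselective or luminescence artifacts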
# FXN GAA850 conf – FXN GAA850 promoter activators in reporter cells, confirmation, cell-based, luminescence, HEK293 lucGAA850, triplicate; shares compounds with GAA850 FXN act; HEK293 lucGAA850 FXN promoter luciferase reporter, 24 h; 100% = activation by SAHA; activation, % at 6 µM; actives 86% (n = 1,900); AID 588351, 2011;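 active = mean activation above a set limit taken from the primary screen, cut at about 8% in these data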
# A number is an active result; - = inactive; . = no result shown. The list is not random: actives were taken first. Their share in the collection is about 3.4%.
SMILES,Gli-Sufu antag,GAA850 FXN act,SMARCA2 activ,NR2F2 inh,GalR3 antag,Cardio protect,GAA30 FXN cntr,FXN GAA850 conf
O=C(c1cccc(S(=O)(=O)N2CCc3ccccc32)c1)N1CCOCC1,-,-,-,-,-,-,.,.
CCOC(=O)c1c(S(=O)(=O)N2CCN(Cc3ccccc3)CC2)c(C)n(C)c1C,-,-,-,-,-,-,.,.
C(=N\Nc1nc2ccccc2[nH]1)/c1c[nH]c2ccccc12,-,9.8,-,-,-,-,128.8,43.5
Cc1ccc(S(=O)(=O)N2CCN(S(=O)(=O)c3ccc(C)cc3)C2c2ccccc2)cc1,-,8.3,-,-,-,-,-,-
C[C@H](CO)N1C[C@H](C)[C@H](CN(C)C(=O)Nc2ccc(F)cc2)OCc2ccccc2-c2c(n(C)c3ccccc23)C1=O,.,14,-,-,-,-,-,9.4
CN(C)Cc1ccccc1CNC(=O)c1ccc(Cl)c(S(=O)(=O)NC2CC2)c1,.,-,-,-,-,-,.,.
COC(=O)C1=C(C)N(C)C(=NCc2cc(OC)c(OC)c(OC)c2)NC1c1cccc(Cl)c1 (stereo not drawn),.,.,-,-,-,.,.,.
CCOC(=O)NC(=O)CSc1nc(-c2ccc(C)c(C)c2)cn1-c1ccccc1,-,7.9,-,-,-,-,62.1,33.9
O=C(/C=C/c1ccc(O)c(O)c1)OCCc1ccccc1,-,16,-,-,-,-,31,23
CN1c2ccc(C#CC3CC3)cc2[C@@H]2[C@@H](CCN2C(=O)C2CCOCC2)[C@H]1CO,.,.,-,-,.,.,.,.
CCN(C[C@H]1N[C@@](C)(C(=O)OC)[C@H]2C(=O)N(Cc3ccccc3)C(=O)[C@@H]12)C(=O)Nc1ccc(C)cc1,-,15.7,-,-,-,-,27.8,11.7
O=C(COC(=O)c1cccnc1Cl)Nc1cc(S(=O)(=O)N2CCCCC2)ccc1Cl,-,-,-,-,-,-,.,.
CCOC(=O)C1=c2s/c(=C\c3cccnc3)c(=O)n2C(N)=C(C(=O)OC)C1c1cccnc1 (stereo not drawn),-,-,-,-,-,-,.,.
Fc1ccc(CSc2ncnc3scc(-c4ccccc4)c23)cc1,-,8.9,-,-,-,-,22.1,13.7
Clc1cc2c(cc1/C=N/Nc1nc(N3CCOCC3)nc(N3CCOCC3)n1)OCO2,-,-,-,-,-,-,.,.
Cc1ccc(-n2ncc(Cl)c2C(=O)NC2CC2)cc1,-,8.6,-,-,-,-,110,32
N/C(=N/OC(=O)c1ccccc1Cl)c1ncc([N+](=O)[O-])s1,-,14.5,-,-,-,-,103.4,50.7
Cc1cccc(NC(=O)CCC(=O)N/N=C/c2ccco2)c1,-,-,-,-,-,-,.,.
C[C@H](NC(=O)OCc1ccccc1)P(=O)(O)O,.,.,-,-,.,.,.,.
C[C@H]1c2cccc(O)c2C(O)=C2C(=O)C3(O)C(O)=C(C(N)=O)C(=O)[C@@H](N(C)C)[C@@H]3[C@@H](O)[C@@H]21 (stereo partly drawn),-,17,-,-,.,-,22,-
C[C@@H]1CN([C@H](C)CO)S(=O)(=O)c2ccc(Br)cc2O[C@@H]1CN(C)Cc1ccc(-c2ccccc2)cc1,.,14.4,-,-,-,-,24.0,10.9
COc1cc([N+](=O)[O-])ccc1NC(=O)Nn1cnnc1,-,-,-,-,-,-,.,.
O=C(N/N=C\c1ccco1)Nc1cccc(Cl)c1,-,9.0,-,-,-,-,102.6,37.6
Cc1c(C(C)C)c(=O)n(-c2ccc(S(=O)(=O)N3CCOCC3)cc2)n1C,-,-,-,-,-,-,.,.
CC[C@@]12C(=O)N(c3cccc(C)c3)C(=O)N1[C@H](c1ccc(OC)cc1)[C@@H]1C(=O)N(C(C)(C)C)C(=O)[C@@H]12,-,12,.,.,.,-,29,20
SMILES,Gli-Sufu antag,GAA850 FXN act,SMARCA2 activ,NR2F2 inh,GalR3 antag,Cardio protect,GAA30 FXN cntr,FXN GAA850 conf
Cc1cccc(C2CC(c3ccccc3)Nc3ncnn32)c1 (stereo not drawn),-,19,-,-,-,-,-,9.6
C[C@@H]1CN(c2ccc(N3CCNC[C@@H]3C)cc2C#N)C[C@H](C)O1,.,.,-,-,-,.,.,.
COc1ccc(NC(=S)Nc2ccccn2)cc1,-,8.3,-,-,-,-,109,32
O=C(NCc1ccc2c(c1)OCO2)c1nc(S(=O)(=O)Cc2ccccc2)ncc1Cl,-,7.9,-,-,-,-,37.5,69.6
O=C(/C(=C/c1ccccc1)c1ccccc1)N1CCCCC1,-,-,-,-,-,-,.,.
C=C1c2cccc(O)c2C(O)=C2C(=O)[C@]3(O)C(O)=C(C(N)=O)C(=O)[C@@H](N(C)C)[C@@H]3[C@@H](O)[C@H]12,-,17,-,-,-,-,28,9.6
c1ccc(CNc2nc(-c3ccccn3)nc3ccccc23)cc1,-,-,-,-,-,-,.,.
S=C(NNc1ccnc2cc(Cl)ccc12)Nc1ccc(Cl)cc1Cl,-,-,-,-,-,-,.,.
CCOc1ccccc1NC(=O)/C(C#N)=C/c1c(C)nn(-c2ccc(F)cc2)c1Cl,-,-,-,-,-,-,.,.
COCCOC(=O)CSc1ncccc1-c1nc2cc(C)c(C)cc2[nH]1,-,-,-,-,-,-,.,.
O=C(N/N=C/c1cccnc1)c1ccccc1[N+](=O)[O-],-,-,-,-,-,-,.,.
O=S1(=O)c2ccc(Br)cc2OC[C@@H](Cc2ccccc2)N1Cc1cn(CC2CCCCC2)nn1,.,.,-,-,.,.,.,.
O=C(NCc1ccc2c(c1)OCO2)c1nc(S(=O)(=O)Cc2ccccc2F)ncc1Cl,-,21.0,-,-,-,-,40.9,64.9
COCCNc1nc(Oc2cccc3ccccc23)c2sccc2n1,.,-,-,-,-,-,.,.
Cc1ccc(S(=O)(=O)Nc2ccccc2-c2ccccc2NS(=O)(=O)c2ccc(C)cc2)cc1,-,-,-,-,-,-,.,.
O=C(CSC(=S)N1CCSCC1)c1ccc(Cl)cc1,-,9.8,-,-,-,-,114.5,41.9
CCOC(=O)N1CCN(C(=O)C2CCN(C(=O)c3ccc(C(C)(C)C)cc3)CC2)CC1,-,-,-,-,-,-,.,.
O=C1CC(c2ccco2)Sc2nc3ccccc3n21 (stereo not drawn),-,8.3,-,-,-,-,84.3,22.1
COc1ccc(-c2cc(-c3ccccc3)n[nH]2)c(O)c1,-,8.2,-,-,-,-,121,38
CCOC(=O)NC(=O)CSc1nnnn1-c1ccccc1,-,-,-,-,-,-,.,.
CCn1c(SCC(=O)Nc2ccc(C(N)=O)cc2)nc2sc(C)c(C)c2c1=O,.,.,-,-,.,.,.,.

# Source: PubChem (several laboratories)
